Screening data as filed in PubChem.
Rows were chosen to be rich in hits. Some 2.3% of all compounds tested hit in one or more screens of this group.
GLD-1 RNA inh: GLD-1-TGE RNA interaction inhibition (C. elegans). Q17339. purified GLD-1 + fluorescein TGE RNA, fluorescence polarization. inhibition, % at 5.96 µM. 320,000 compounds, 0.44% hits. AID 2280;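 active = percent inhibition above a per-plate cutoff, the plate mean of test compounds plus 3 SD, cut at about 30% in these data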;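 also: 0% = DMSO wells with GLD-1 and probe and 100% = wells lacking GLD-1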
Mcl-1 Bim block: human Bim-Mcl-1 interaction inhibition. inhibition, % at 10 µM. Bead-based flow cytometry, Bim peptide-Mcl-1 binding. 190,000 compounds, 0.1% hits. Q07820; in the data active = inhibition above about 40%;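 also: 0% = no compound tracer wells and 100% = peptide blocker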
Target sequence (Q07820 whole entry, looked up): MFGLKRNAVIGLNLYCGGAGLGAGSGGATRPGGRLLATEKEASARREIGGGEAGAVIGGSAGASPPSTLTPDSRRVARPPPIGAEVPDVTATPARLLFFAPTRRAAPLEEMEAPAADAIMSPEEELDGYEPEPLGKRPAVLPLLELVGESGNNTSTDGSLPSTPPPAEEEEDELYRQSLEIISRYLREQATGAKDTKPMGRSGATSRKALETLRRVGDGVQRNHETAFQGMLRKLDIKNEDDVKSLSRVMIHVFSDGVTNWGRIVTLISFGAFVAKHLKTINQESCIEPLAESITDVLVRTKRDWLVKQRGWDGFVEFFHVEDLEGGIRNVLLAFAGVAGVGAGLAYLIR
Mcl1 Bid PPI: Mcl-1/Bid interaction inhibition. Q07820. TR-FRET Mcl-1/Bid-Dy647 peptide binding, 1536-well. inhibition, % at 21.7 µM. 220,000 compounds, 0.97% hits. AID 1021;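 active = compounds that cut the binding signal by more than half at the single screening dose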;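 also: His-tagged Mcl-1 with europium anti-His antibody binding Bid BH3 peptide; 0% = Mcl-1 plus peptide wells and 100% = peptide-only wells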
BCLXL inh: Bcl-xL (human) inhibition. Q07817. GST-Bcl-xL / FITC-Bim BH3 peptide fluorescence polarization. inhibition, % at 10.9 µM. 320,000 compounds, 0.7% hits;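 active = inhibition above the mean of all tested compounds plus 3 SD, cutoff set per campaign, cut at about 30% in these data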;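 also: 0% = DMSO wells and 100% = unlabeled Bim-BH3 peptide competitor; inhibitors lower millipolarization by displacing the labeled peptide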
Target sequence (Q07817 whole entry, looked up): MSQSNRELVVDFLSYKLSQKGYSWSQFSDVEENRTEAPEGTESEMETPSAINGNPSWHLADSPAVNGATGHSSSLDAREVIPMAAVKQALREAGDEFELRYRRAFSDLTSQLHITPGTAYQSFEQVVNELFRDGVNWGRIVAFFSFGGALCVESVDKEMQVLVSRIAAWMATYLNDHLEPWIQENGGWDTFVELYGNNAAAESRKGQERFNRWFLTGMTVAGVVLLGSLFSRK
Mcl1-Noxa inh: disrupts binding of human Mcl-1 to Noxa peptide | TR-FRET Mcl-1/Noxa peptide binding, 2 h | inhibition, % at 21.7 µM | Q07820 | 220,000 compounds, 1.5% hits;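 active = compounds that cut the protein-peptide binding signal by more than 50% relative to plate controls in a single-dose test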;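 also: His-tagged Mcl-1 with rhodamine Noxa BH3 peptide and terbium anti-His antibody; 0% = Mcl-1 plus Noxa peptide wells and 100% = peptide-only wells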
MCL1-BIM inh: disrupts human MCL1 binding to BIM-BH3 peptide | inhibition, % at 10.9 µM | AID 2057 | 320,000 compounds, 0.68% hits | GST-MCL1 / FITC-Bim-BH3 fluorescence polarization | Q07820;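 active = inhibition above the mean inhibition of all tested compounds plus 3 SD, set per campaign, cut at about 40% in these data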;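 also: 0% = DMSO wells and 100% = unlabeled Bim-BH3 peptide control; higher means more loss of mP so more displacement of Bim peptide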
Bcl-xL conf: counter-screen for MCL1 inhibitors: confirmation of human Bcl-xL inhibitors. shares compounds with MCL1-BIM inh. GST-Bcl-xL / FITC-Bim BH3 peptide FP binding. inhibition, % at 10.9 µM. 1,700 compounds, 54% hits. AID 2166;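 active = inhibition above a cutoff equal to the mean inhibition of all tested compounds plus 3 SD, cut at about 30% in these data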;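 also: 0% = DMSO wells and 100% = unlabeled Bim BH3 control peptide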
MCL1 BIM confirm: confirmation of human MCL1 and BIM-BH3 interaction inhibitors. shares compounds with MCL1-BIM inh. GST-MCL1 / FITC-Bim-BH3 fluorescence polarization. inhibition, % at 10.9 µM. 1,700 compounds, 61% hits. AID 2168;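 active = inhibition above the average of all tested compounds plus 3 SD, cut at about 40% in these data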;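 also: 0% = DMSO wells and 100% = unlabeled Bim-BH3 control peptide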
Numbers without * were called inactive; nt = no result given; + = active, no number.

SMILES | GLD-1 RNA inh | Mcl-1 Bim block | Mcl1 Bid PPI | BCLXL inh | Mcl1-Noxa inh | MCL1-BIM inh | Bcl-xL conf | MCL1 BIM confirm
COc1ccccc1NC(=O)COC(=O)c1ccc(S(=O)(=O)NCc2ccco2)cc1 | -3.1 | -1.0 | -29.2 | 6.4 | -1.2 | 12.5 | nt | nt
COC(=O)C(NC(=O)c1ccc(F)cc1)(Nc1ncc(S(=O)(=O)c2ccc([N+](=O)[O-])cc2)s1)C(F)(F)F (stereo unspecified) | 5.0 | -2.0 | 11.3 | 5.8 | 9.1 | 6.7 | nt | nt
CN1C(=O)OC(C)(C)C1=O | 4.0 | nt | nt | -2.6 | nt | 2.7 | nt | nt
CCOC(=O)c1ccc(NC(=O)CSc2nc(C)cc(=O)[nH]2)cc1 | 0.7 | -1.0 | -3.8 | 13.6 | 85.2* | 40.9* | 22.6 | 50.7*
COc1ccc(S(=O)(=O)N(C(=O)c2ccco2)c2cc3sc(=O)oc3c3ccccc23)cc1 | 4.9 | -1.0 | -30.1 | 16.9 | 19.0 | 44.5* | 1.1 | -3.5
CCOC(=O)N/N=C\c1ccc([N+](=O)[O-])o1 | 0.0 | 0.0 | -37.3 | 7.8 | 0.8 | 63.9* | 0.6 | 2.2
CC(=O)COC(=O)C1CCN(S(=O)(=O)c2cc([N+](=O)[O-])ccc2Cl)CC1 | 2.1 | nt | 10.6 | 4.4 | 8.2 | 18.4 | nt | nt
Nc1ccc(C(=O)Nc2ccc(Nc3ccncc3)cc2)cc1 | -0.3 | nt | 0.0 | 6.3 | -0.8 | 4.7 | nt | nt
CC(=O)c1ccc2noc(-c3ccc(F)cc3)c2c1 | 109.6* | 0.0 | -37.0 | 97.8* | -0.9 | 98.3* | 82.0* | 103.4*
CCC(C)NS(=O)(=O)c1cc2c3c(c1)CCN3C(=O)CC2 (stereo unspecified) | -0.3 | nt | nt | 0.4 | nt | 3.7 | nt | nt
CCN(CC)S(=O)(=O)c1cc(C(=O)Nc2ccccc2[N+](=O)[O-])ccc1Cl | -0.1 | -2.0 | -1.0 | 3.1 | 9.0 | -5.4 | nt | nt
Cc1ccc(C2C(C(=O)c3cccs3)=C(O)C(=O)N2c2nnc(C)s2)cc1 (stereo unspecified) | 101.5* | -1.0 | -13.5 | 96.0* | 15.1 | 86.3* | 122.8* | 142.7*
O=C1C(C=Nc2ccccc2O)=C(O)c2ccccc21 | 5.2 | -3.0 | -32.8 | 7.9 | -4.6 | 6.4 | nt | nt
Cc1c(N)cc(N)cc1C(=O)O | 128.2* | nt | -148.8 | 144.6* | 1.5 | 165.7* | 67.1* | 44.0*
O=C1c2cccc3c(O)ccc(c23)C(=O)N1c1ccc(Cl)cc1 | + | nt | nt | + | nt | + | + | +
COc1ccc(C2C=C(c3ccccc3)Nc3nc(CCCO)nn32)cc1 (stereo unspecified) | 14.7 | -4.0 | -20.6 | 29.8 | 5.1 | 30.1 | nt | nt
O=[N+]([O-])c1cc(CN2CCCC2)c2cccnc2c1O | -0.6 | -3.0 | 10.4 | 16.0 | 74.7* | 87.8* | 14.0 | 94.1*
Cc1ccc(C)n1Cc1ccc(C(=O)O)cc1 | 22.2 | 0.0 | -18.8 | 41.0* | 61.6* | 92.2* | 36.2* | 110.1*
O=C(O)CC(C(=O)O)N1C(=O)/C(=C/C=C/c2ccco2)SC1=S (stereo unspecified) | 12.2 | nt | -20.5 | 41.5* | 85.3* | 75.2* | 21.6 | 32.2
O=C(C1=C[C@@H](c2ccc3c(c2)OCO3)C[C@@H](OCCCCO)O1)N1CCN(Cc2ccc3c(c2)OCO3)CC1 | 3.4 | -4.0 | 14.1 | -0.2 | 3.3 | -2.0 | nt | nt
CCCN1CCN(S(=O)(=O)c2cn(C)nc2C)CC1 | 26.7 | nt | nt | 66.2* | nt | 84.4* | 76.9* | 96.0*
O=C(CCOc1ccccc1)Nc1ccnn1C1CCN(Cc2ccc(O)cc2)CC1 | 2.2 | nt | nt | 3.9 | nt | 2.4 | nt | nt
CC1CC(C)CN(C(=O)CSc2n[nH]c(N)n2)C1 (stereo unspecified) | 2.0 | nt | nt | nt | nt | nt | nt | nt
FC(F)(F)c1ccccc1CN1CCC(Cc2ccccc2)CC1 | 7.8 | nt | nt | 0.9 | nt | 14.6 | nt | nt
CS(=O)(=O)Nc1nc2n(n1)C(c1ccccc1)C=C(c1ccc(Br)cc1)N2 (stereo unspecified) | 157.4* | 0.0 | 26.3 | 156.8* | 18.3 | 181.3* | 133.5* | 164.1*
SMILES | GLD-1 RNA inh | Mcl-1 Bim block | Mcl1 Bid PPI | BCLXL inh | Mcl1-Noxa inh | MCL1-BIM inh | Bcl-xL conf | MCL1 BIM confirm
O=C(CCN1C(=O)/C(=C\C=C\c2ccccc2)SC1=S)Nc1ccccc1C(=O)O | -0.8 | nt | nt | 24.6 | nt | 42.6* | 15.3 | 11.5
CC1(CCc2ccccc2)NC(=O)N(CC(=O)Nc2ccc(OC(F)F)cc2)C1=O (stereo unspecified) | -0.7 | nt | nt | nt | nt | nt | nt | nt
CCN(CC)C(=O)CSc1ncnc2c(-c3cccs3)nsc12 | 16.5 | -1.0 | 5.1 | 35.0* | -3.2 | 63.9* | 13.8 | 31.9
CN1c2ccccc2Oc2nnc(Cl)cc21 | 0.4 | 0.0 | -19.1 | -3.9 | 8.7 | -10.9 | nt | nt
Cc1ccc(S(=O)(=O)c2nc(NCCN(C)C)sc2Cl)cc1 | -1.1 | 1.0 | -22.8 | 6.2 | -10.5 | 12.3 | nt | nt
COc1cccc2c1NC(C(=O)O)C1CC=CC21 (stereo unspecified) | 4.1 | 6.0 | 74.8* | 78.5* | 100.7* | 96.2* | 57.3* | 90.0*
CN(C)c1ccc(N2C(=O)CSC2=S)cc1 | -0.2 | 1.0 | -6.5 | 38.5* | 1.1 | 45.6* | 14.2 | 12.7
COc1ccc(NS(=O)(=O)c2ccc(NC(=S)NC(=O)c3cccc(F)c3)cc2)nn1 | -4.0 | -3.0 | -51.7 | 9.9 | 15.5 | 41.8* | 20.7 | 11.4
COc1cc(C(=O)NC(c2ccccc2)c2ccccc2)cc(OC)c1OC | 2.4 | nt | nt | 4.6 | nt | 9.3 | nt | nt
NC(=O)c1ccsc1NC(=O)c1ccc2c(c1)CCCC2 | -2.3 | -1.0 | 0.0 | -0.3 | 10.0 | -4.4 | nt | nt
O=C(OCCN1C(=O)c2cccc3c(N4CCOCC4)ccc(c23)C1=O)c1cccc(Cl)c1 | 81.3* | 0.0 | -12.6 | 41.1* | -161.2 | 66.5* | 3.5 | -19.5
O=C(O)CNC(=O)c1ccc(N2CCOCC2)cc1[N+](=O)[O-] | 3.6 | 0.0 | -6.8 | 3.6 | 12.1 | 4.3 | nt | nt
COc1ccc(C2C=C(c3ccc(Br)cc3)Nc3nc(N4C(=O)CCC4=O)nn32)cc1 (stereo unspecified) | 101.6* | -4.0 | -72.2 | 123.0* | -0.1 | 135.0* | 83.6* | 100.3*
Cc1cc(C)c[n+](-c2nc3ccccc3nc2[N-]S(=O)(=O)c2ccc(Br)s2)c1 | 15.6 | -3.0 | 9.7 | 61.9* | 15.5 | 47.2* | 63.3* | 92.1*
CCOc1cc(/C=C(\CC(=O)O)c2nc3ccccc3s2)ccc1OC | 2.8 | 0.0 | -1.2 | 5.7 | 13.3 | 2.1 | nt | nt
CCOC(=O)c1c(=O)n(O)c2ccc(OC)cc2[n+]1[O-] | 175.8* | -4.0 | 35.5 | 158.8* | 10.5 | 188.2* | 45.4* | 59.6*
O=S(=O)(c1ccc2c(c1)OCCO2)N1CCC(n2cnc3cc(F)ccc32)CC1 | -4.8 | 0.0 | -12.5 | 3.1 | -5.7 | 6.8 | nt | nt
Cc1c(Cl)cnc(NC(=O)COC(=O)CCS(=O)(=O)c2ccccc2)c1Cl | 4.2 | -2.0 | -23.6 | 17.5 | 28.3 | 13.6 | nt | nt
